{"source": "PubChem BioAssay (NCATS)", "note": "Inconclusive results are not listed. Calls of active or inactive are those of the source. Calls follow the shape of the dose curve; as a rule, active = well fitted curve in the direction sought with a large enough effect; inconclusive = small, poorly fitted or top-dose-only effect, or another doubt; inactive = no such curve, though single readings can be large; an effect the other way counts as inactive or inconclusive. For viability (% of control) in this document: nearly all actives have a fitted effect of over 40% in size.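 For viability (% of control) in this document: plate controls were DMSO vehicle wells for no effect and blank wells for full effect.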", "data": [{"molecular_target": "Aldehyde dehydrogenase, mitochondrial (Homo sapiens) (UniProt P05091)", "assay": "qHTS for Inhibitors of the Aldehyde Dehydrogenase Family (ALDH2) Primary screen (AID 2061308);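 also: plate controls were vehicle for no effect and reference inhibitor for full effect; nearly all actives have a fitted effect of over 55% in size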", "settings": "ALDH2 enzyme inhibition qHTS, 1536-well; series mostly up to 56 µM; activity change, negative = inhibition: at the top concentration", "values": [{"smiles": "Cc1[nH]nc2ccc(-c3cncc(OC[C@@H](N)Cc4c[nH]c5ccccc45)c3)cc12", "activity change, negative = inhibition": "19.8% (inactive)"}, {"smiles": "CCN1CCN(C(=O)Cc2ccc(Nc3ncc(F)c(Nc4ccc(C(=O)Nc5ccccc5Cl)cc4)n3)cc2)CC1", "activity change, negative = inhibition": "7.16% (inactive)"}, {"smiles": "O=c1[nH]c2ccccc2n1C1CCN(CCCC(c2ccc(F)cc2)c2ccc(F)cc2)CC1", "Potency": "inactive"}]}, {"molecular_target": "Retinaldehyde dehydrogenase 3 (Homo sapiens) (UniProt P47895)", "assay": "qHTS for Inhibitors of the Aldehyde Dehydrogenase Family (ALDH1A3) Primary screen (AID 2061315);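 also: plate controls were DMSO vehicle for no effect and reference inhibitor for full effect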", "settings": "ALDH inhibition qHTS; series mostly up to 56 µM; activity change, negative = inhibition: at the top concentration", "values": [{"smiles": "Cc1[nH]nc2ccc(-c3cncc(OC[C@@H](N)Cc4c[nH]c5ccccc45)c3)cc12", "activity change, negative = inhibition": "-2.85% (inactive)"}, {"smiles": "CN1CCN(c2ccc([N+](=O)[O-])c3no[n+]([O-])c23)CC1", "activity change, negative = inhibition": "-0.0135% (inactive)"}, {"smiles": "CCN1CCN(C(=O)Cc2ccc(Nc3ncc(F)c(Nc4ccc(C(=O)Nc5ccccc5Cl)cc4)n3)cc2)CC1", "activity change, negative = inhibition": "6.99% (inactive)"}, {"smiles": "O=c1[nH]c2ccccc2n1C1CCN(CCCC(c2ccc(F)cc2)c2ccc(F)cc2)CC1", "Potency": "inactive"}]}, {"tested_on": "not listed separately", "assay": "BET inhibitor-based combinations targeting novel dependencies in MECOM-rearranged (r) AML: OCI-AML3 cell line (AID 2202232); also: potency is read from the fitted curve at half-maximal effect; nearly all actives have a fitted effect of over 35% in size", "settings": "CellTiter-Glo luminescence, 48 h; Potency: OCI-AML3 viability; series mostly up to 46 µM; viability (% of control): at the top concentration", "in_short": "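A 48 hr incubation preceded viability reading by CellTiter-Glo, with 15 min room-temperature development. Dose series had 11 points; normalization used DMSO and empty wells; AUC was computed and mean-centered per line as Z-AUC.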", "values": [{"smiles": "Cc1[nH]nc2ccc(-c3cncc(OC[C@@H](N)Cc4c[nH]c5ccccc45)c3)cc12", "Potency": "0.934 µM (active)"}, {"smiles": "CN1CCN(c2ccc([N+](=O)[O-])c3no[n+]([O-])c23)CC1", "Potency": "9.34 µM (active)"}, {"smiles": "CCN1CCN(C(=O)Cc2ccc(Nc3ncc(F)c(Nc4ccc(C(=O)Nc5ccccc5Cl)cc4)n3)cc2)CC1", "Potency": "2.95 µM (active)"}]}, {"tested_on": "not listed separately", "assay": "BET inhibitor-based combinations targeting novel dependencies in MECOM-rearranged (r) AML: HNT-34 cell line (AID 2202234); also: potency is read from the fitted curve at half-maximal effect; nearly all actives have a fitted effect of over 35% in size", "settings": "HNT-34 AML viability, CellTiter-Glo luminescence, 48 h; series mostly up to 46 µM; viability (% of control): at the top concentration", "in_short": "(§1)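 Each compound is tested in an 11-point concentration series against 500 seeded cells/well for 48 hr. The luminescent viability signal is normalized to DMSO and blank wells, then reduced to AUC and a cell-line-centred Z-AUC.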", "values": [{"smiles": "CN1CCN(c2ccc([N+](=O)[O-])c3no[n+]([O-])c23)CC1", "Potency": "18.6 µM (active)"}, {"smiles": "CCN1CCN(C(=O)Cc2ccc(Nc3ncc(F)c(Nc4ccc(C(=O)Nc5ccccc5Cl)cc4)n3)cc2)CC1", "Potency": "1.48 µM (active)"}, {"smiles": "Cn1cc(C2=C(c3cn(C4CCN(Cc5ccccn5)CC4)c4ccccc34)C(=O)NC2=O)c2ccccc21", "Potency": "5.25 µM (active)"}]}, {"tested_on": "not listed separately", "assay": "BET inhibitor-based combinations targeting novel dependencies in MECOM-rearranged (r) AML: UCSD-AML1 cell line (AID 2202235)", "settings": "UCSD-AML1 AML cells viability, CellTiter-Glo, 48 h; series mostly up to 46 µM; viability (% of control): at the top concentration", "in_short": "as §1", "values": [{"smiles": "Cc1[nH]nc2ccc(-c3cncc(OC[C@@H](N)Cc4c[nH]c5ccccc45)c3)cc12", "Potency": "0.468 µM (active)"}, {"smiles": "CCN1CCN(C(=O)Cc2ccc(Nc3ncc(F)c(Nc4ccc(C(=O)Nc5ccccc5Cl)cc4)n3)cc2)CC1", "Potency": "3.72 µM (active)"}, {"smiles": "Cn1cc(C2=C(c3cn(C4CCN(Cc5ccccn5)CC4)c4ccccc34)C(=O)NC2=O)c2ccccc21", "viability (% of control)": "112% (inactive)"}]}]}
